# Assay results: PubChem BioAssay (NCATS)
# Results filed as inconclusive are left out. A call without a number means that no potency is given here. Activity calls are given as the source filed them. The call rests on the fitted dose curve; in most records, active means well fitted inhibition curve with a large enough effect; inconclusive means small, poorly fitted or top-dose-only effect; inactive means flat fitted curve, though single readings scatter.
# Biological target: Calcium and integrin-binding protein 1 (Homo sapiens) (UniProt Q99828)
# Sequence (Q99828 whole entry, looked up): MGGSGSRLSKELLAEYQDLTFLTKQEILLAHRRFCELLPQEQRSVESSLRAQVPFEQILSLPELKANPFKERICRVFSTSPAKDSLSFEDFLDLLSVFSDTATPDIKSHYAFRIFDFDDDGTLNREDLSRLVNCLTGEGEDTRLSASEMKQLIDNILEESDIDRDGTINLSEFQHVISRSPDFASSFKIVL
# Experiment: Primary qHTS for Identification of Calcium Integrin Binding Protein 1 (CIB1) Competitor (AID 1508620); further: top concentration of the series differs between compounds
# Settings: CIB1-GST / FITC-alphaIIb peptide fluorescence polarization; series mostly up to 114 µM
# Outline: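 Fluorescence polarization competition: GST-tagged CIB1 (1 uM final) preincubated with compound 15 min at room temperature, then FITC-labelled alphaIIb peptide (100 nM final) added. After 15 min at room temperature, polarization read at Ex 480/Em 540.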
row,SMILES,Potency
1,COc1ccc(-c2nc3ccccc3c(=O)n2Cc2ccccc2)cc1CNc1ccc(NC(C)=O)cc1,inactive
2,COc1ccc(C2Nc3ccccc3C(=O)N2Cc2cccnc2)cc1COc1c(C)cc(NC(C)=O)cc1C (stereo not given),inactive
3,Cc1ccc(C(=O)Nc2ccc(N3CCCCC3)cc2)cc1,inactive
4,O=C(CN1C(=O)N/C(=C\c2cccn2-c2cccc(C(=O)O)c2)C1=O)Nc1ccc(F)cc1,inactive
5,COc1ccc(C2Nc3ccccc3C(=O)N2Cc2ccccc2)cc1COc1ccc(C(N)=O)cc1 (stereo not given),inactive
6,Cc1cccc(CNc2ccnc(-c3cccc4ccccc34)n2)c1,inactive
7,O=C1CCCC2=C1C(c1[nH]ncc1Cl)NC(=S)N2 (stereo not given),inactive
8,NC(=O)C1CCN(c2nc(-c3ccc(N)cc3)cs2)CC1,inactive
9,CC(C)(C)OC(=O)N1CCN(c2ccc(NCc3ncc(-c4ccc(C#N)cc4)o3)cc2)CC1,inactive
10,COC(=O)c1ccc2c(c1)S(=O)(=O)NC2=O,inactive
11,COc1ccc(CN(Cc2ccccc2)C(=O)c2ccccc2O)cc1COc1ccc(NC(C)=O)cc1,inactive
12,NC(=O)C1CCN(c2nc(-c3cccc(F)c3)cs2)CC1,inactive
13,O=c1c2ccccc2nc2sc(NCc3ccc(Cc4ccccc4)cc3)nn12,inactive
14,COC(=O)c1ccnc(NCc2ccc(O)c3ncccc23)c1,inactive
15,O=C1CCCC2=C1C(c1ccccc1)N=C(Nc1nc3ccccc3o1)N2 (stereo not given),inactive
16,O=C(Nc1ccc(-c2nc3ccccc3[nH]2)cc1)c1ccc2n[nH]nc2c1,inactive
17,Cc1ccc(CN(C)c2ncnc3ccc(-c4ccc5c(c4)OCO5)cc23)o1,inactive
18,O=C(c1ccc(-c2cnc3c(O)cccc3c2)cc1)N1CCNCC1,inactive
19,Oc1c(C(Nc2ccccn2)c2ccccc2)cc(Cl)c2cccnc12 (stereo not given),inactive
20,O=S(=O)(c1ccc2c(c1)OCCO2)N1CCN(S(=O)(=O)c2ccc(Cl)cc2F)CC1,inactive

row,SMILES,Potency
1,Cc1cc(-c2nnc3n2CCCCC3)c(C)n1-c1cccc2ccccc12,inactive
2,N#Cc1nc(Nc2cccc([N+](=O)[O-])c2)nc(NC2CCCC2)n1,inactive
3,Nc1nnc(-c2cccc3ccccc23)o1,inactive
4,O=C(Nc1cncc(Cc2ccccc2)c1)c1ccc(-c2cccc([N+](=O)[O-])c2)o1,inactive
5,Cc1ccnc(NC(=S)N2CC3CN(c4cccc(C(F)(F)F)c4)CC3C2)c1 (stereo not given),inactive
6,O=C(O)c1ccc(-c2noc(-c3ccccc3F)n2)cc1,inactive
7,N#Cc1nc(-c2cccc3ccccc23)oc1N,inactive
8,O=S(=O)(c1ccc2c(c1)OCCO2)N1CCN(S(=O)(=O)c2cccs2)CC1,inactive
9,Cc1ccc2nc3sc(C(=O)NCCN4CCOCC4)cc3cc2c1,inactive
10,CN(C)c1cccc(-c2nccc(N3CCC(C(N)=O)CC3)n2)c1,inactive
11,N#Cc1cccc(-c2ccc(CNc3nc(-c4ccccc4C(F)(F)F)nc4ccccc34)cc2)c1,inactive
12,Cc1ccc(C2N=C(Nc3nc4ccccc4o3)NC3=C2C(=O)CCC3)cc1 (stereo not given),inactive
13,Cc1cc(-c2nnc3n2CCCCC3)c(C)n1-c1ccc(C#N)cc1,inactive
14,Cc1ccc(-c2csc(N3CCC(C(N)=O)CC3)n2)cc1,inactive
15,CCOC(=O)C1CCN(C(=O)C(C)(C)NC(=O)Nc2ccc(N(C)C)cc2)CC1,inactive
16,CC(=O)c1ccc(N2CCN(C(=O)c3ccc4c(c3)CCC(=O)N4)CC2)cc1,inactive
17,NC(=O)C1CCN(c2nc(-c3ccc([N+](=O)[O-])cc3)cs2)CC1,inactive
18,NC(=O)C1CCN(c2ncc(-c3ccc(Cl)cc3)s2)CC1,inactive
19,CN(CCc1cccs1)c1ncnc2ccc(-c3ccc4c(c3)OCO4)cc12,inactive
20,COc1ccc(NC(=O)CSc2nnc(-c3cccc(S(=O)(=O)N4CCCC4)c3)n2-c2ccccc2)cc1,inactive
